Measured values: PubChem BioAssay AID1159580 (chemical genetic matrix, 2015)
The campaign covered roughly 5,500 compounds. About 2,000 (36%) were called active. Another 18% or so got no clear call; they are omitted. The list shows a part of the results. Unmarked numbers belong to inactive results. Rule as the data show it: active = normalized growth mostly below about 0.91 (no sharp cut-off); inconclusive = no clear call, values can overlap the other calls; inactive = mostly above about 0.92.

Assay: chemical genetic growth profiling, strain panel (AID 1159580);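 also: tested at 20 µM; growth read once vehicle control cultures reached saturation at 30 °C; 1 = growth at the plate median or of vehicle wells; lower values mean less growth of the strain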
Conditions: S. cerevisiae deletion strains, growth OD

## O=C1/C(=C/c2c(F)cccc2Cl)Cc2ccccc21
Locus YAR019C, strain CDC15, hits give low values
  normalized growth: 0.965
Locus YBL105C, strain PKC1, hits give low values
  normalized growth: 0.965
Locus YBR135W, strain CKS1, hits give low values
  normalized growth: 0.959
Locus YBR136W, strain MEC1, hits give low values
  normalized growth: 0.962
Locus YBR160W, strain CDC28, hits give low values
  normalized growth: 0.964
Locus YDL017W, strain CDC7, hits give low values
  normalized growth: 0.963
Locus YDL028C, strain MPS1, hits give low values
  normalized growth: 0.96
Locus YDL101C, strain DUN1, hits give low values
  normalized growth: 0.96
Locus YDL108W, strain KIN28, hits give low values
  normalized growth: 0.967
Locus YDL132W, strain cdc53, hits give low values
  normalized growth: 0.96
Locus YDL214C, strain PRR2, hits give low values
  normalized growth: 0.96
Locus YDR052C, strain DBF4, hits give low values
  normalized growth: 0.977
Locus YDR054C, strain cdc34, hits give low values
  normalized growth: 0.961
Locus YDR226W, strain ADK1, hits give low values
  normalized growth: 0.967
Locus YDR477W, strain SNF1, hits give low values
  normalized growth: 0.945
Locus YER123W, strain YCK3, hits give low values
  normalized growth: 0.876
Locus YER133W, strain GLC7, hits give low values
  normalized growth: 0.948
Locus YFL009W, strain cdc4, hits give low values
  normalized growth: 0.961
Locus YFL029C, strain CAK1, hits give low values
  normalized growth: 0.961
Locus YFR003C, strain YPI1, hits give low values
  normalized growth: 0.962
Locus YFR019W, strain FAB1, hits give low values
  normalized growth: 0.903
Locus YFR028C, strain CDC14, hits give low values
  normalized growth: 0.96
Locus YGR040W, strain KSS1, hits give low values
  normalized growth: 0.947
Locus YGR052W, strain FMP48, hits give low values
  normalized growth: 0.974
Locus YGR092W, strain DBF2, hits give low values
  normalized growth: 0.841
Locus YHR030C, strain SLT2, hits give low values
  normalized growth: 0.882
Locus YHR079C, strain IRE1, hits give low values
  normalized growth: 0.884
Locus YHR082C, strain KSP1, hits give low values
  normalized growth: 0.916
Locus YHR205W, strain SCH9, hits give low values
  normalized growth: 0.871
Locus YIL147C, strain SLN1, hits give low values
  normalized growth: 0.963
Locus YJL095W, strain BCK1, hits give low values
  normalized growth: 0.927
Locus YJL128C, strain PBS2, hits give low values
  normalized growth: 0.929
Locus YJL157C, strain FAR1, hits give low values
  normalized growth: 0.945
Locus YJR016C, strain ILV3, hits give low values
  normalized growth: 0.965
Locus YJR066W, strain TOR1 (second series), hits give low values
  normalized growth: 0.906
Locus YJR066W, strain TOR1, hits give low values
  normalized growth: 0.892
Locus YKL048C, strain ELM1, hits give low values
  normalized growth: 0.968
Locus YKL067W, strain YNK1, hits give low values
  normalized growth: 0.961
Locus YKL101W, strain HSL1, hits give low values
  normalized growth: 0.965
Locus YKL193C, strain SDS22, hits give low values
  normalized growth: 0.961
Locus YKL203C, strain TOR2, hits give low values
  normalized growth: 1.03
Locus YLR113W, strain HOG1, hits give low values
  normalized growth: 0.834 (active)
Locus YLR133W, strain CKI1, hits give low values
  normalized growth: 0.955
Locus YLR403W, strain SFP1, hits give low values
  normalized growth: 0.927
Locus YML070W, strain DAK1, hits give low values
  normalized growth: 0.929
Locus YMR001C, strain CDC5, hits give low values
  normalized growth: 0.961
Locus YMR205C, strain PFK2 (second series), hits give low values
  normalized growth: 0.956
Locus YMR277W, strain FCP1, hits give low values
  normalized growth: 0.963
Locus YNL006W, strain LST8, hits give low values
  normalized growth: 0.97
Locus YNL020C, strain ARK1, hits give low values
  normalized growth: 0.947
Locus YNL161W, strain CBK1, hits give low values
  normalized growth: 0.965
Locus YNL183C, strain NPR1, hits give low values
  normalized growth: 0.9
Locus YNL207W, strain RIO2, hits give low values
  normalized growth: 0.965
Locus YNL222W, strain SSU72, hits give low values
  normalized growth: 0.965
Locus YNL307C, strain MCK1 (second series), hits give low values
  normalized growth: 0.885
Locus YOL078W, strain AVO1, hits give low values
  normalized growth: 0.962
Locus YOL136C, strain PFK27, hits give low values
  normalized growth: 0.92
Locus YOR061W, strain CKA2, hits give low values
  normalized growth: 0.942
Locus YOR119C, strain RIO1, hits give low values
  normalized growth: 0.952
Locus YOR231W, strain MKK1, hits give low values
  normalized growth: 0.92
Locus YOR329C, strain SCD5, hits give low values
  normalized growth: 0.963
Locus YPL031C, strain PHO85, hits give low values
  normalized growth: 0.928
Locus YPL153C, strain RAD53, hits give low values
  normalized growth: 0.947
Locus YPL204W, strain HRR25, hits give low values
  normalized growth: 0.927
Locus YPL209C, strain IPL1, hits give low values
  normalized growth: 0.968
Locus YPL256C, strain CLN2, hits give low values
  normalized growth: 0.887
Locus YPR025C, strain CCL1, hits give low values
  normalized growth: 0.957
Locus YPR106W, strain ISR1, hits give low values
  normalized growth: 0.957
Locus YPR111W, strain DBF20, hits give low values
  normalized growth: 0.957
Strain NNK1, hits give low values
  normalized growth: 0.943
Strain TSCII, hits give low values
  normalized growth: 0.962
